Reference: PubChem BioAssay (NCATS)
Records with an inconclusive call do not appear. A number with no mark means an inactive call. Active and inactive are the calls of the source. Calls come from the whole dose curve; as a rule, active = well fitted cell-killing curve with a large enough effect; inconclusive = small, poorly fitted or top-dose-only effect, or effect the other way; inactive = no such curve, though single readings can be large or run the other way.

Tests used:
[1] = Viability qHTS for spleen associated tyrosine kinase inhibitor (SYKi) naive MV4-11 cells (AID 1963823); note: nearly all actives have a fitted effect of over 40% in size
In short: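 Luminescence from CellTiter-Glo, developed 10 min at room temperature, gave viability of MV4-11 cells never exposed to SYK inhibitor. Cells (500/well) had been incubated with compounds for 72 hr under standard culture conditions.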

[2] = Viability qHTS for spleen associated tyrosine kinase inhibitor (SYKi) drug resistant MV4-11 cells (AID 1963824); note: nearly all actives have a fitted effect of over 35% in size
In short: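 SYK inhibitor-resistant MV4-11 AML cells, 500 per well, added to predispensed compounds and incubated 72 hr at 37 C, 5% CO2. Viability measured by CellTiter-Glo luminescence after 10 min at room temperature.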
Potency is the fitted concentration of half-maximal effect.

SMILES | Potency [1] | Potency [2] | viability (% of control) [1] | viability, % of control [2]
CCNC(=O)c1noc(-c2cc(Cl)c(O)cc2O)c1-c1ccc(OC)cc1 | 0.0326 µM (active) | 0.058 µM (active) | – | –
CC(C)c1cc2c(c(O)c1O)[C@@]13CCCC(C)(C)C1[C@@H](O)[C@@H]2OC3=O (stereo partly drawn) | 4.53 µM (active) | 10.1 µM (active) | – | –
CC1(C=O)CC[C@]2(C(=O)O[C@@H]3O[C@H](CO)[C@@H](O)[C@H](O)[C@H]3O)CC[C@]3(C)C(=CCC4[C@@]5(C)C[C@H](O)[C@H](O[C@@H]6OC[C@@H](O)[C@H](O)[C@H]6O)[C@@](C)(CO)C5CC[C@]43C)C2C1 (stereo partly drawn) | – | – | 95.5% [at 9.25 µM] | 103% [at 9.25 µM]
COC(=O)C1=C[C@@H](O)[C@@H](O)[C@H](O[C@@H]2O[C@H](COC(=O)/C=C/c3ccccc3)[C@@H](O)[C@H](O)[C@H]2O)C1 | inactive | inactive | – | –
COc1cc(C2Oc3c(OC)cc(CCCO[C@@H]4O[C@H](CO)[C@@H](O)[C@H](O)[C@H]4O)cc3C2CO)ccc1O (stereo partly drawn) | inactive | inactive | – | –
CCN1/C(=C/C(C)=O)Sc2ccc(OC(C)=O)cc21 | 7.31 µM (active) | 10.3 µM (active) | – | –
C[C@]12CCC(=O)C=C1[C@@H](O)C[C@@H]1[C@@H]2[C@@H](O)C[C@@]2(C)[C@H]1CC[C@]2(O)C(=O)CO | inactive | inactive | – | –
CC1(C)CCC2(C(=O)OC3OCC(O)C(O)C3O)CCC3(C)C(=CCC4C5(C)CC(O)C(OC6OC(COC7OCC(O)C(O)C7O)C(O)C(O)C6O)C(C)(C)C5CCC43C)C2C1 (stereo not drawn) | – | – | 68.8% [at 9.25 µM] | 78.5% [at 9.25 µM]
Nc1cc(C(F)(F)F)ccc1S | 21.1 µM (active) | 23.7 µM (active) | – | –
CN1CCN(S(=O)(=O)c2ccc(-c3cnc(N)c(C(=O)Nc4cccnc4)n3)cc2)CC1 | 0.893 µM (active) | 0.796 µM (active) | – | –
CC1(C)C[C@@H]2[C@H](C1)[C@@]1(C)C[C@]13C(O)OC[C@]3(O)[C@H]2O (stereo partly drawn) | inactive | inactive | – | –
C[C@@H]1O[C@@H](O[C@@H]2CO[C@@H](O[C@H]3CC[C@@]4(C)C(CC[C@]5(C)C4CC=C4[C@@H]6CC(C)(C)CC[C@]6(C(=O)O[C@@H]6O[C@H](CO)[C@@H](O)[C@H](O)[C@H]6O)CC[C@]45C)[C@]3(C)CO)[C@H](O)[C@H]2O[C@@H]2O[C@H](CO)[C@@H](O)[C@H](O)[C@H]2O)[C@H](O)[C@H](O)[C@H]1O (stereo partly drawn) | – | – | 57.4% [at 9.25 µM] | 62.6% [at 9.25 µM]
O=C1c2ccccc2-c2nc3nnnn3nc21 (tested in a mixture with another compound) | 0.092 µM (active) | 0.103 µM (active) | – | –
CC1(C)COC(=O)[C@@H]1O[C@@H]1O[C@H](CO)[C@@H](O)[C@H](O)[C@H]1O | inactive | inactive | – | –
OCCc1ccc(O[C@@H]2O[C@H](CO)[C@@H](O)[C@H](O)[C@H]2O)c(O)c1 | inactive | inactive | – | –
COc1ccc2c(c1)CN(C(=O)CCN1CCC(Cc3ccccc3)CC1)CCS2 | 8.93 µM (active) | 8.93 µM (active) | – | –
C/C=C/C1=CC2=C(CO1)C(=O)C(C)(O)C(OC(=O)c1c(C)cc(OC)cc1O)C2 (stereo not drawn) | 6.4 µM (active) | 4.04 µM (active) | – | –

SMILES | Potency [1] | Potency [2] | viability (% of control) [1] | viability, % of control [2]
COc1ccc2[nH]c3c(c2c1)CCN[C@]31CS[C@@H]2c3c(OC(C)=O)c(C)c4c(c3[C@H](COC1=O)N1[C@@H]2[C@H]2c3c(cc(C)c(OC)c3O)C[C@@H]([C@@H]1O)N2C)OCO4 | 0.0015 µM (active) | 0.0011 µM (active) | – | –
CC(=O)c1ccc2c(c1)C(O)C(C(C)(C)O)O2 (stereo not drawn) | inactive | inactive | – | –
Cc1ccc(-c2c(-c3nn(C)c4ncnc(N5CCC(N6CCCCC6)C5)c34)cnn2C)cc1 (stereo not drawn) | 16.4 µM (active) | inactive | – | –
CCCCCCc1cccc(NC(=O)[C@H](N)CCP(=O)(O)O)c1 | – | – | 90.5% [at 9.25 µM] | 99.2% [at 9.25 µM]
CC(O)C(O)/C=C/C=C/C(=O)O[C@@H]1C=C(C(=O)O)[C@](O)(CO)[C@@]2(C)CCCC(C)(C)[C@H]12 (stereo partly drawn) | inactive | inactive | – | –
COc1ccc(C(=O)CC(=O)O)c2c1C=CC(C)(C)O2 | inactive | inactive | – | –
O=C1NC(=O)c2cc(Nc3ccc(F)cc3)c(Nc3ccc(F)cc3)cc21 | 2.91 µM (active) | 1.03 µM (active) | – | –
O=C(/C=C/c1c(C(=O)O)[nH]c2cc(Cl)cc(Cl)c12)Nc1ccccc1 | inactive | inactive | – | –
CC(C)C(C(=O)N1CCCC1C(=O)O)N(C)C(=O)C(O)Cc1ccccc1 (stereo not drawn) | inactive | inactive | – | –
CCOC(=O)[C@H](CCc1ccccc1)CC1(C(=O)N[C@H]2CCc3ccccc3N(CC(=O)O)C2=O)CCCC1 | 14.6 µM (active) | 14.6 µM (active) | – | –
CNC(=O)c1ccc2cc([C@@]3(O)CCn4cncc43)ccc2c1 | inactive | inactive | – | –
CC1=CC(=O)C2C(C)(C)CCC[C@]2(C)[C@H]1CO (stereo partly drawn) | inactive | inactive | – | –
COC(=O)c1ccc(OC)cc1O[C@@H]1O[C@H](CO[C@@H]2OC[C@@H](O)[C@H](O)[C@H]2O)[C@@H](O)[C@H](O)[C@H]1O | inactive | inactive | – | –
CCCc1cc(C(=O)N[C@H](Cc2ccc(-c3cccc(OC(F)(F)F)c3)nc2)C(=O)N[C@@H]2CCNC2)sc1C | 6.61 µM (active) | 7.42 µM (active) | – | –
O=C(C1=CCN2c3c(cccc31)OC[C@H]2CN1CCOCC1)c1cccc2ccccc12 | 14.6 µM (active) | 18.4 µM (active) | – | –
CC(=O)C12OC(C)(C)OC1CC1C3CCC4=CC(=O)C=CC4(C)C3(F)C(O)CC12C (stereo not drawn) | inactive | inactive | – | –
CCc1c(C)nc2c(-c3cnn(-c4cc(CO)ccn4)c3)c[nH]n2c1=O | inactive | inactive | – | –
